Rows were chosen to be rich in hits. Some 2.8% of all compounds tested hit in one or more screens of this group.
PAX8 reporter: inhibitors of PAX8 transcriptional activity in RMG-I cells; RMG-I TPO-luciferase reporter, SteadyGlo, 24 h; inhibition, % at 12.6 µM; 360,000 compounds, 1.2% hits; AID 652154;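 active means mean replicate inhibition at least 60% with every replicate also reaching 60%; inconclusive means only one of the two criteria is met; inactive means mean below 60% and not all replicates reaching 60%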;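 further: luciferase light reporting Pax8 driven TPO promoter activity; plate controls were median of neutral control wells for no effect and mitoxantrone controls for full effect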
HIF-2a block: blocks HIF-2a reporter activity; AID 624352; 360,000 compounds, 0.72% hits; inhibition, % at 18.8 µM; 786-0 RCC cells HIF-2a reporter, luciferase luminescence, overnight;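 active means inhibition of the luminescence signal of 40% or more relative to plate controls, in a single-dose primary screen at 18.75 µM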
TRPM1 prom inh: inhibitors of MITF-driven TRPM1 promoter in melanoma cells. 330,000 compounds, 0.83% hits. inhibition, % at 12.5 µM. SK-MEL-5 TRPM1 promoter luciferase, 24 h. AID 488899;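 active means mean inhibition across replicates of 60% or more, whatever share of single replicates reaches that level; inconclusive means some that reach 60%, reason not given; inactive means mean inhibition across replicates below 60%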
EBV LMP1 NFkB: reduces LMP1-driven NF-kappaB luciferase signal; LMP1-induced NF-kappaB luciferase reporter cells, luminescence; inhibition, % at 12.5 µM; 350,000 compounds, 0.69% hits; AID 504558; in the data active means inhibition above about 41%; inconclusive means no clear call, values can overlap the other calls;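 further: 0% = neutral control wells and 100% = reference inhibitor control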
Peg3 prom inh: reduces Peg3 promoter-driven luciferase expression in HeLa; 360,000 compounds, 1.7% hits; inhibition, % at 20 µM; AID 588405; HeLa PEG-Prom luciferase reporter, luminescence, overnight;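 active means inhibition of at least 50% at 20 µM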
Shn3 inh set2: reduces Shn3 3'UTR luciferase signal in osteoblasts; AID 588674; Clone20 osteoblast Shn3 3'UTR firefly luciferase, 24 h; 360,000 compounds, 0.52% hits; inhibition, % at 12.5 µM;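 active means mean inhibition of at least 75% with every replicate also reaching 75%; inconclusive means mean inhibition at least 75% but some replicate below; inactive means mean inhibition below 75%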;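 further: 0% = median of neutral control wells and 100% = pilot-screen positive control compound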
An asterisk follows results filed as active; ? = inconclusive; / = no result given.

SMILES	PAX8 reporter	HIF-2a block	TRPM1 prom inh	EBV LMP1 NFkB	Peg3 prom inh	Shn3 inh set2
Cn1c(/C(C#N)=C/c2ccc(-c3ccc(S(N)(=O)=O)cc3)o2)nc2ccccc21	76*	-10	57	-33	72*	28
COc1ccc(S(=O)(=O)N(C)C[C@H]2OCCCC[C@@H](C)Oc3ccc(NS(=O)(=O)c4ccc(Cl)cc4)cc3C(=O)N([C@@H](C)CO)C[C@H]2C)cc1	69*	/	/	/	/	/
Cc1cc(N2CCN(C)CC2)ccc1NC(=O)c1cccc(S(=O)(=O)N2CCc3ccccc3C2)c1	3	18	38	7	109*	56
CC(=O)N(C1CC(C)C(C#N)(C#N)C1(C#N)C#N)N(C)C (centres undefined)	75*	46*	86*	1	102*	93*
CN(C)C(=O)COc1ccc2ccc(=O)oc2c1	-8	13	-3	-2	-2	-1
Cc1cnc(C)c(Nc2nc(C(N)Cc3ccccc3)cs2)n1 (centres undefined)	-4	1	/	/	-4	2
O=C(NC(NC(=S)Nc1c(Cl)cccc1Cl)C(Cl)(Cl)Cl)c1cccc([N+](=O)[O-])c1 (centres undefined)	35	11	-4	-9	52*	48
Cc1ccc(S(=O)(=O)Nc2ccc3c(c2)C(=O)N([C@H](C)CO)C[C@@H](C)[C@@H](CN(C)S(=O)(=O)c2ccccc2)O3)cc1	6	/	/	/	/	/
O=S(=O)(c1ccccc1)N1CCN(c2cc(-c3ccccc3)nc3ncnn23)CC1	/	10	49	43*	14	84*
C=CC[C@@]1(C(=O)N2CCCCC2)N=C(c2ccc(OCCCO)cc2)O[C@@H]1c1ccccc1	4	/	/	/	/	/
COc1ccc(S(=O)(=O)Nc2ccc3c(c2)C(=O)N([C@@H](C)CO)C[C@H](C)[C@@H](CN(C)C(=O)Nc2ccc(F)cc2)OCCCC[C@H](C)O3)cc1	85*	/	/	/	/	/
Cc1ccc(NC(=O)C2CC(=O)N/C(=N/N=C/c3ccco3)S2)cc1 (centres undefined)	-9	14	0	-8	12	7
COc1ccccc1-c1ccccc1[C@H]1[C@@H](CO)N(C(=O)C2CC2)[C@H]1C#N	0	/	/	/	/	/
CN1C(=O)c2cc(NC(=O)c3ccccc3)ccc2OC[C@H]2O[C@@H](CC(=O)NCC3CC3)CC[C@H]21	11	/	/	/	/	/
COc1ccccc1C(=O)N1C[C@@H]2[C@H](c3ccccc31)[C@@H](CO)N2C(=O)C1CCCCC1	32	/	/	/	/	/
CCCCNc1c(-c2ccc(OC)c(SC3CCCCC3)c2)nc2cnccn12	/	-19	-1	7	68*	14
O=C(C[C@@H]1C[C@H]2c3cc(NC(=O)CC4CC4)ccc3O[C@H]2[C@@H](CO)O1)NCCN1CCCCC1	-41	/	/	/	/	/
COc1ccc(C(=O)C(CN2CCOCC2)c2ccccc2)cc1 (centres undefined)	/	-20	83*	?	98*	89*
O=C(NCC[C@H]1CC[C@@H](NC(=O)C2CCOCC2)[C@@H](CO)O1)c1cc(Cl)cc(Cl)c1	8	/	/	/	/	/
Cc1noc(C)c1NC(=O)Nc1ccc2c(c1)C(=O)N([C@H](C)CO)C[C@@H](C)[C@H](CN(C)C(=O)Nc1ccc3c(c1)OCO3)O2	9	/	/	/	/	/
CCCN(C)C[C@@H]1Oc2cc(C3=CCCCC3)ccc2S(=O)(=O)N([C@H](C)CO)C[C@@H]1C	-6	/	/	/	/	/
O=C1/C(=C/c2ccccc2)CCCc2ccccc21	-11	-64	-36	-4	-56	-130
CSc1ccc(CN2CCc3c([nH]c4ccccc34)C2)cc1	8	21	18	3	20	17
CCCCCOC(=O)c1[nH]c2c(c1C)C(=O)CC(c1ccco1)C2 (centres undefined)	/	-5	47	7	-21	92*
Cc1ccc(C(C(=O)NCc2ccco2)N(C(=O)CNC(=O)c2cccs2)c2ccc(C)cc2)cc1 (centres undefined)	/	5	-9	-3	9	11
SMILES	PAX8 reporter	HIF-2a block	TRPM1 prom inh	EBV LMP1 NFkB	Peg3 prom inh	Shn3 inh set2
O=C(Nc1cccc(Cl)c1)N[C@H]1CC[C@@H](CCNC(=O)C2CCCCC2)O[C@H]1CO	-12	/	/	/	/	/
CC(=Nc1ccccc1)C1=C(O)C(Cc2cccc(F)c2)NC1=O (centres undefined)	45	-95	/	-4	-173	-8
C[C@@H]1CN([C@@H](C)CO)C(=O)c2cc(-c3cccc(F)c3)cnc2O[C@@H]1CN(C)Cc1ccncc1	12	/	/	/	/	/
CCC(=O)NC[C@H]1[C@H](c2ccccc2)[C@@H](CO)N1C(=O)C1CC1	-4	/	/	/	/	/
O=C(Nc1ccc(NC(=O)c2ccccn2)cc1)C(=O)Nc1ccc2c(c1)OCCO2	-2	-15	-9	-10	-16	-16
CCCNC(=O)C[C@H]1C[C@H]2c3cc(NC(=O)Cc4ccncc4)ccc3O[C@H]2[C@H](CO)O1	-4	/	/	/	/	/
COC(=O)Oc1ccc(/C=C/C(=O)OC(C)C)cc1OC(=O)OC	-33	-115	-63	-14	-73	94*
CCOc1ccc(-c2cc(CCCC(=O)N3CCN(c4ccc(OC)cc4)CC3)no2)cc1	-9	50*	11	9	7	37
COc1ccc(C(=O)/C=C/c2cccc(OCc3ccccc3)c2)cc1CSCC(=O)O	7	20	13	-1	75*	0
Nc1nc(=S)c2[nH]c(=S)[nH]c2[nH]1	11	9	6	1	35	-11
CC(=O)Nc1ccc2c(c1)Cc1c-2cc(Cl)c(NC(C)=O)c1Cl	-25	-106	-19	3	-40	-11
CCn1c2ccccc2c2cc(/C=N/NC(=O)c3ccc(O)cc3)ccc21	41	-45	-1	84*	3	-11
C[C@H]1CCCCO[C@@H](CN(C)C(=O)c2ccccc2)[C@@H](C)CN([C@@H](C)CO)C(=O)c2cc(NC(=O)c3ccccc3)ccc2O1	19	/	/	/	/	/
CCCc1sc(N/N=C/c2ccccn2)nc1-c1ccc(F)cc1	/	-95	63*	63*	-42	77
O=C(CCN1CCCCC1)N[C@H]1CC[C@@H](CCn2cc(-c3ccccc3)nn2)O[C@@H]1CO	-3	/	/	/	/	/
Cc1[nH]nc2c1-c1nc3ccccc3nc1C(C)(C)C2	/	23	41	-32	22	89*
CO[C@@H]1CN(C)C(=O)c2cc(NS(=O)(=O)c3ccc(Cl)cc3)ccc2OC[C@@H](C)N(C)C[C@@H]1C	1	/	/	/	/	/

Bioassay records as filed in PubChem BioAssay.
